Experimental data taken from PMC4336329 (PLoS ONE, 2015).
The campaign covered roughly 310,000 compounds. About 14,000 (4.5%) showed an effect of 50% or more. The effect is printed as a negative number. The entries come from a sample that favours strong results as a whole.

target: human ether-à-go-go-related gene (hERG) potassium channel (human, UniProt Q12809); test: primary screen, population patch clamp on CHO cells stably expressing hERG; higher = less effect of the substance
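Also: peak tail current of the secondary pulse compared with the same well before compound.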

human ether-à-go-go-related gene (hERG) potassium channel, sequence (Q12809 whole entry, looked up): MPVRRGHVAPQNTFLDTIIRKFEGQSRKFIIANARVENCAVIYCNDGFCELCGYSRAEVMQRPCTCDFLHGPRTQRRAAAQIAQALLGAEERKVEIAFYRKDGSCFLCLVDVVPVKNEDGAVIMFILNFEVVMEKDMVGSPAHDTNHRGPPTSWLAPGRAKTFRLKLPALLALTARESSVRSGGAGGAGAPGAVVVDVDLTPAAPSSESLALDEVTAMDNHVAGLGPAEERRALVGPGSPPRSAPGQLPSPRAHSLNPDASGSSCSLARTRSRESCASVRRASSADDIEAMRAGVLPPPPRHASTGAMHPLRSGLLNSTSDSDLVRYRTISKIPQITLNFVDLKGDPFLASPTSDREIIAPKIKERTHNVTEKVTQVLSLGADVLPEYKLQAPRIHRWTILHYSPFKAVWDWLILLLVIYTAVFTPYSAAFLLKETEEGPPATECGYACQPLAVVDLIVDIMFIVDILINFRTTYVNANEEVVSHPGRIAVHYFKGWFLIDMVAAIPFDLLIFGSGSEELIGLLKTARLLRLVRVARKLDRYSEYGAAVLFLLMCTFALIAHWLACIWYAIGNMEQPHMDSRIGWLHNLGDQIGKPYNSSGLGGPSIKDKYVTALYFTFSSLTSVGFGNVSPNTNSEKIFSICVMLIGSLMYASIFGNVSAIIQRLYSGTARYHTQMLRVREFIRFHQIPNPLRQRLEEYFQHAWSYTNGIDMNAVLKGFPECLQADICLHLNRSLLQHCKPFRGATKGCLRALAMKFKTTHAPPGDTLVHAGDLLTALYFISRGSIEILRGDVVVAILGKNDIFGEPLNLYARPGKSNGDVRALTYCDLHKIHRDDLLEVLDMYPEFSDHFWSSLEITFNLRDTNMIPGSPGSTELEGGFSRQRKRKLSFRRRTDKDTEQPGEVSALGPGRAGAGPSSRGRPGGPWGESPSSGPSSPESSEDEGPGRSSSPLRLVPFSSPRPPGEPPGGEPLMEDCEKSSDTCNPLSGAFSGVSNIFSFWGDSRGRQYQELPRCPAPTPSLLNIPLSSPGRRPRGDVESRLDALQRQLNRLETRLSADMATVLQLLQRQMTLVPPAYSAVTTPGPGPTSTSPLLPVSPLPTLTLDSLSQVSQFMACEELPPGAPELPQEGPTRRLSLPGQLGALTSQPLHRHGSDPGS

Row | SMILES | hERG current change (%, negative = inhibition) at 10uM [%]
1 | COc1ccc(C(C)=O)cc1CN1C(=O)NC2(CCCCCC2)C1=O | -3.9
2 | COc1cccc2cc(C(=O)NCc3ccccc3Br)c(=O)oc12 | 19
3 | COC(=O)c1ccc(-n2c(C)cc(C(=O)COC(=O)CC3Sc4ccccc4NC3=O)c2C)cc1 (stereo not drawn) | 28.5
4 | CC1(c2ccccc2)NC(=S)N2C1NC(=S)N2c1ccccc1 (stereo not drawn) | 10.2
5 | CCOc1ccc(Cc2nn[nH]n2)cc1 | 9.6
6 | COc1ccc(S(=O)(=O)NCc2ccc(C(=O)NCCCN3CC(C)CC(C)C3)cc2)cc1 (stereo not drawn) | -28.1
7 | Cc1ccc(NS(=O)(=O)c2ccc(-c3cnc(C4CC4)o3)cc2)c(C)c1 | 2.08
8 | Cc1ccc2c(CC(=O)OC(C)C(=O)Nc3ncc(Cl)cc3Cl)coc2c1 (stereo not drawn) | -28.2
9 | CCCOc1ccc(C(C)(O)CN2CCOCC2)cc1 (stereo not drawn) | 15.6
10 | Cc1ccc(C(=O)Nc2cc3c(oc2=O)CCCC3=O)cc1 | -2.47
11 | CCn1ncc(S(=O)(=O)NCc2ccco2)c1C | -0.626
12 | Cn1c(=S)[nH]c2c(c1=O)C(C)(C)Cc1ccccc1-2 | 10.9
13 | COc1ccc(-n2c(C)cc(C(=O)COC(=O)c3cc(NC(=O)c4cccs4)c(OC)c(OC)c3)c2C)cc1 | 6.03
14 | O=C(NCc1cccc(C(F)(F)F)c1)c1cc(-c2ccccc2)nn1CC1CC(c2cccnc2)=NO1 (stereo not drawn) | -52.4
15 | COc1cccc(-c2noc(Cn3nc(C)c([N+](=O)[O-])c3C)n2)c1 | -6.89
16 | CCOC(=O)N1CCN(Cc2nc(N)nc(Nc3ccc(C)cc3C)n2)CC1 | -16.7
17 | COCCNC(=O)C1CC2Cn3c(nc4cc(C)c(C)cc43)C2N1C (stereo not drawn) | 8.23
18 | [N-]=[N+]=NC[C@H](Cc1ccccc1)N1CCN(Cc2ccccc2)CCC1=O | 3.9
19 | Cc1ccc(C(=O)N/C(=C/c2cccc([N+](=O)[O-])c2)C(=O)NCC2CCCO2)cc1 (stereo not drawn) | -68.4
20 | CCOc1ccc(N2CC(C(=O)Nc3ccccc3F)CC2=O)cc1 (stereo not drawn) | -13.5
21 | O=C1c2ccccc2C(=O)N1CCc1nc(-c2cccnc2)no1 | -12.2

Row | SMILES | hERG current change (%, negative = inhibition) at 10uM [%]
22 | COCCNC(=O)c1csc(Nc2cccc3ccccc23)n1 | -35.9
23 | N#Cc1nc(-c2ccccc2)oc1N1CCC(C(N)=O)CC1 | 9.26
24 | O=C(CN1CCN(c2ccc(F)cc2)CC1)Nc1ccc2c(c1)OCCO2 | 4
25 | Cc1nc2cc(NC(=O)Nc3ccc(N4CCOCC4)cc3)ccc2n1C | 6.34
26 | CCN(CC)CCCNC(=O)c1ccc(N2CCCCC2)c(NS(=O)(=O)c2ccc(C)cc2)c1 | -69.2
27 | COc1cccc(CC2(CO)CCCN(Cc3ccccc3Cl)C2)c1 (stereo not drawn) | -31.2
28 | COc1ccccc1-c1nc(C(=O)NCC2CCCO2)cc2c1[nH]c1ccccc12 (stereo not drawn) | -29
29 | COc1cccc(CNn2cnnc2)c1OCc1ccccc1F | 6.85
30 | N#C/C(=C\c1cccc([N+](=O)[O-])c1)C(=O)NCc1cccnc1 | -50.8
31 | CCOC(=O)Cn1c(=O)oc2cc(S(=O)(=O)Nc3cc(OCC)ccc3OCC)ccc21 | -42.3
32 | Cc1cc2c(cc1C)N(Cc1ccccc1)C1=NCCCN12.Cl | -72.3
33 | COc1ccc(CN2CCCC(C(=O)c3ccc(Cl)cc3)C2)cc1Cn1cccn1 (stereo not drawn) | -83.9
34 | Cl.N=c1ccn(Cc2cccc(Cl)c2)cc1 | 2.03
35 | O=C(O)CN1C(=O)C2C3C=CC(C2C1=O)C1C(=O)N(CC(=O)O)C(=O)C31 (stereo not drawn) | 21.8
36 | CCCn1c(SCC(=O)Nc2nonc2C)nnc1-c1ccoc1C | -8.43
37 | Nc1nc(NCCCN2CCOCC2)nc(Nc2ccccc2)c1[N+](=O)[O-] | -36.5
38 | N#CCCN(C(=O)COC(=O)COc1ccccc1Cc1ccccc1)c1ccccc1 | 15
39 | CC1CCN(C(=O)CSc2nnc(-c3ccc(S(=O)(=O)N4CCOCC4)cc3)n2C)CC1 | -4.38
40 | CCOc1ccc(Nc2oc(-c3ccco3)nc2C#N)cc1 | -1.69
41 | O=C(NCc1ccccn1)Nc1ccccc1F | 13.5
42 | C=CCNC(=O)c1c2c(nc3ccccc13)-c1ccccc1CC2 | -46.4

Row | SMILES | hERG current change (%, negative = inhibition) at 10uM [%]
43 | CCOCCCn1c(SCC(=O)NC2CCCC2)nc2ccccc2c1=O | -1.74
44 | CCCCCCN1CC(=O)N2[C@@H](Cc3c([nH]c4ccccc34)C2(C)C)C1=O | 13.9
45 | COCCN(CC(=O)NCc1ccccc1)C(=O)CCC(=O)Nc1ccccn1 | 4.54
46 | O=C(NCCc1ccccc1)c1ccccc1SCC(=O)N1CCCC1 | -51.3
47 | Cn1nc(-c2ccccc2F)c2cc(C(=O)Nc3ccc4c(c3)OCCO4)sc21 | 14.8
48 | CN(C)CCN(C(=O)c1ccc2ccccc2c1)c1nc2ccc(F)cc2s1.Cl | 11.1
49 | Cc1ncc(CN2CCCC(C(=O)Nc3ccc(-c4ccco4)cc3)C2)n1C (stereo not drawn) | -59.6
50 | CC(=O)c1ccc(S(=O)(=O)N(C)CC(=O)Nc2ccc(C)cc2)cc1 | -0.949
51 | COc1cc(OC)cc(C(=O)N/N=C/c2ccc(OC)c(COc3ccc(F)cc3)c2)c1 | 6.62
52 | CC(C)(CO)NCc1cc(Br)ccc1OCc1ccccc1.Cl | -35.5
53 | O=c1[nH]c2cccnc2n1Cc1ccccc1 | 7.67
54 | COC(=O)c1ccc(OC(=O)CCN2c3ccccc3Sc3ccccc32)cc1 | 8.91
55 | COc1ccc(Cn2c(-c3ccc(Br)cc3)c[n+]3ccccc23)cc1.[Br-] | -8.08
56 | O=C(Cn1c(CO)nc2ccccc21)Nc1cc(C(F)(F)F)ccc1N1CCOCC1 | 1.37
57 | Cc1ccccc1NC(=O)Cn1c(=O)sc2ccccc21 | -0.661
58 | COc1ccc(CCN(C)Cc2ccncc2)cc1OC | -27.2
59 | CCOC(=O)Cn1nnnc1CN(CCc1ccccc1)Cc1cc2cc(CC)ccc2[nH]c1=O | -4.43
60 | COc1cc(NC(=O)c2ccccc2)c(OC)cc1NC(=O)CN1C(=O)NC2(CCCCC2)C1=O | -70.3
61 | FC(F)(F)c1nnc2ccc(NCc3ccccc3)nn12 | 8.9
62 | Cc1ccc(NC(=O)COC(=O)c2ccc3c(c2)OCCO3)cc1S(=O)(=O)N1CCOCC1 | 6.16
63 | CCn1c(SCC(=O)N2CCN(c3ccccc3)CC2)nc2c(c1=O)SC(C)C2 (stereo not drawn) | -48.2

Row | SMILES | hERG current change (%, negative = inhibition) at 10uM [%]
64 | CCOC(=O)COn1c(=O)c(-c2ccc(OC)c(OC)c2)[n+]([O-])c2ccccc21 | -11.9
65 | Cc1ccc(CNC(=O)CCSCc2ccc(C)cc2)cc1 | -2.27
66 | Cc1ccc(S(=O)(=O)NCCC(c2ccccc2)c2ccco2)cc1 (stereo not drawn) | 0.23
67 | O=C(COC(=O)c1cccc(F)c1)NC(=O)NC1CCCC1 | 5.55
68 | CN(C)CCCNC(=O)/C(=C/c1ccc(-c2ccc([N+](=O)[O-])cc2)o1)NC(=O)c1ccccc1 | -73.6
69 | COc1ccc(NC(=O)CN2CCC(C(N)=O)(N3CCCCC3)CC2)cc1 | 0.362
70 | CCC(C)NC(=O)CSc1ccc(S(=O)(=O)N2CCN(Cc3ccccc3)CC2)cn1 (stereo not drawn) | -16.6
71 | [O-][n+]1onc2c1CCC1N(O)C(c3ccccc3)CC21O (stereo not drawn) | 14.7
72 | COc1ccc(OC)c(S(=O)(=O)Nc2c(F)cccc2F)c1 | 16
73 | Cn1c(SCCCC(=O)c2ccc(F)cc2)nnc1-c1ccncc1 | -59.6
74 | O=C(Nc1cccc(Cl)c1N1CCCC1)c1ccc([N+](=O)[O-])o1 | 9.6
75 | CCOC(=O)C1CCN(C(=S)NC2CC3C=CC2C3)CC1 (stereo not drawn) | -54.3
76 | CCOC(=O)C1CCN(c2nc3ccccc3nc2C(C#N)C(=O)OC(C)COC)CC1 (stereo not drawn) | -13.9
77 | CCC1=Nc2cc(C(=O)O)ccc2Sc2ccccc21 | 21.2
78 | Cc1cc(NC2CCCCC2)n2c(n1)nc1ccccc12 | -55.1
79 | CN(c1ccccc1)S(=O)(=O)c1cccc(NC(=O)COC(=O)C2CCCCC2)c1 | 13.7
80 | Cc1nc(N2CCN(c3ccccn3)CC2)c2c(C)c(C(=O)Nc3ccc(Cl)cc3)sc2n1 | -7.01
81 | c1ccc(-c2cccc(-c3ccccc3)n2)cc1 | 18.4
82 | O=C(/C=C/c1cccs1)N1CCN(Cc2ccc3c(c2)OCO3)CC1 | -47.9
83 | COc1ccc(N2CCN(C(CNC(=O)c3cccc(Cl)c3)c3cccnc3)CC2)cc1 (stereo not drawn) | -38.7
84 | CCCCC(CC)C(=O)Nc1ccccc1C#N (stereo not drawn) | -4.83
